Assay [1] in a line: qHTS assay to identify small molecule antagonists of the constitutive androstane receptor (CAR) signaling pathway - cell viability counter screen (AID 1224837). Note: nearly all actives have a fitted effect of over 45% in size. In short, it runs like this:
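Using CellTiter-Fluor, viability is scored in HepG2 cells stably carrying hCAR and a 2.2kb CYP2B6 reporter after 23 hr compound exposure across 15 concentrations, with CITCO present at 50 nM.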
Background: qHTS replaces the single test concentration by a dilution series.

In assay [2] the target is Nuclear receptor subfamily 1 group I member 3 (Homo sapiens) (UniProt Q14994). Briefly: qHTS assay to identify small molecule antagonists of the constitutive androstane receptor (CAR) signaling pathway (AID 1224838).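 Note: HepG2 cells stably expressing hCAR with CYP2B6 luciferase reporter stimulated by CITCO; nearly all actives have a fitted effect of over 40% in size.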 Summed up: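 Reporter luminescence was quantified after 24 h exposure of hCAR/CYP2B6-2.2kb double-stable HepG2 cells to compounds at 15 concentrations in the presence of 50 nM CITCO final.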
Sequence of Nuclear receptor subfamily 1 group I member 3 (Homo sapiens) (Q14994 whole entry, looked up): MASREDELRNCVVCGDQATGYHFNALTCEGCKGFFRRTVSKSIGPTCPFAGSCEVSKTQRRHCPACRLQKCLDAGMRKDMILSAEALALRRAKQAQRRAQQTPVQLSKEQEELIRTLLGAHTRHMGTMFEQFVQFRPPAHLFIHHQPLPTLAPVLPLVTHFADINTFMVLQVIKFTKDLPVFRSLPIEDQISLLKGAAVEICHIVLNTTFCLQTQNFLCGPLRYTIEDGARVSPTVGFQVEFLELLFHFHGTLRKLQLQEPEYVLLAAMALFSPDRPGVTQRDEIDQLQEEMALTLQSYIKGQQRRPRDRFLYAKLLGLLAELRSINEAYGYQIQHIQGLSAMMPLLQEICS

The target is the same in assay [3]. Briefly: qHTS assay to identify small molecule agonists of the constitutive androstane receptor (CAR) signaling pathway (AID 1224839).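 For activation: HepG2 cells stably carrying human CAR and a CYP2B6 luciferase reporter.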 Note: nearly all actives have a fitted effect of over 15% in size. Note: potency is the fitted concentration of half-maximal effect. In short, it runs like this:
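Luminescence read-out (ONE-Glo, 30 min, room temperature) from double-stable HepG2-CYP2B6-hCAR cells exposed 24 h to 15-point compound series in presence of 0.75 uM PK11195 final.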

Assay [4] can be described thus: qHTS assay to identify small molecule antagonists of the estrogen related receptor signaling pathway with the pleiotropic PPARgamma coactivator (PGC) from Tox21 10K library - cell viability counter screen (AID 1224840; active = well fitted cell-killing curve with a large enough effect in the repeat runs, not every such curve was filed as active; note: nearly all actives have a fitted effect of over 40% in size). In short, it runs like this: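 Here the PGC/ERR cells serve as a cytotoxicity control: they are exposed to compounds for 17.5 hours at 37 C, and live-cell signal is quantified using CellTiter-Fluor fluorescence.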

Assay [5] addresses Thyrotropin receptor (Homo sapiens) (UniProt P16473). Briefly: qHTS assay to identify small molecule agonists of the thyroid stimulating hormone receptor (TSHR) signaling pathway (AID 1224843; calls by dose curve; note: nearly all actives have a fitted effect of over 45% in size). Summed up:
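TSHR-HEK293 cells in agonist mode, 30 min room-temperature step, then cAMP measured by competitive HTRF (cAMP-d2 with anti-cAMP cryptate) after 1 h at room temperature. Tested at 15 concentrations in triplicate.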

Assay [6] is described as follows: qHTS assay to identify small molecule agonists of the hypoxia (HIF-1) signaling pathway - cell viability counter screen (AID 1224844; calls by dose curve; note: nearly all actives have a fitted effect of over 50% in size). In short, it runs like this:
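Multiplexed with the HRE beta-lactamase assay, this viability read used CellTiter-Glo luminescence (30 min, RT) on HRE-bla ME-180 cells treated 17 hrs with compounds in 0.5% dialyzed FBS medium.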

A short description of assay [7]: qHTS assay to identify small molecule agonists of H2AX (AID 1224845; active = well fitted activation curve with a large enough effect in the signal ratio in the repeat runs, not every such curve was filed as active; the % refers to the signal ratio). Summed up:
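Wild-type CHO-K1 cells, plated overnight, exposed 3hr at 37C to 15 concentrations (0.76% DMSO final). Lysed, then HTRF anti-pH2AX (S139) cryptate and anti-H2AX-d2 antibodies, 24 hr room temperature; 665/620 nm emission read.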

Assay [8] is described as follows: qHTS assay to identify small molecule agonists of the hypoxia (HIF-1) signaling pathway (AID 1224846; active = well fitted activation curve with a large enough effect in the signal ratio in the repeat runs, not every such curve was filed as active; the % refers to the signal ratio). In short, it runs like this: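 Hypoxia-pathway activation was scored as increased beta-lactamase from an HRE-controlled reporter in ME-180 cells; plated at 2,000 cells per well with 0.5% dialyzed FBS, they were exposed 17 hrs to compounds and then given CCF4-AM.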

A short description of assay [9]: qHTS RealTime-Glo MT Cell Viability Assay in HepG2 cells - 24 hour (AID 1224867). Note: nearly all actives have a fitted effect of over 50% in size. Summed up:
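HepG2 cells (600/well) were dispensed with RealTime-Glo reagents, incubated 5 h at 37 °C, then treated with compounds in DMSO for up to 40 h. Nonlytic NanoLuc luminescence reflecting viable cells was read at each stated time point.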

Assay [10] can be described thus: qHTS RealTime-Glo MT Cell Viability Assay in HEK293 cells - 32 hour (AID 1224868). Note: nearly all actives have a fitted effect of over 50% in size. Note: potency is the fitted concentration of half-maximal effect. Summed up:
(§1)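 HEK293 cells seeded with NanoLuc/prosubstrate reagent, rested 5 h at 37 C, then dosed and kept at 37 C up to 40 h. Nonlytic real-time luminescence from viable cells read at 0, 8, 16, 24, 32 and 40 h.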

Assay [11] in a line: A CellTox Green Cytotoxicity Assay to monitor cytotoxicity in HEK293 cells - 0 hour (AID 1224869). Note: nearly all actives have a fitted effect of over 50% in size. Summed up: (§2)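 Seeding of HEK293 cells together with cytotoxicity dye preceded a 5 h incubation at 37 C/5% CO2. Test compounds in DMSO were then added and fluorescence monitored across 40 h.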
Assay [12] can be described thus: qHTS RealTime-Glo MT Cell Viability Assay in HepG2 cells - 40 hour (AID 1224870). Note: nearly all actives have a fitted effect of over 50% in size. Summed up: (§3)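 HepG2 cells (600/well) mixed with RealTime-Glo MT reagent, settled 5 h at 37 C/5% CO2 before compound addition. Nonlytic NanoLuc luminescence from viable-cell prosubstrate reduction read repeatedly during 40 h treatment at 37 C.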
A short description of assay [13]: A CellTox Green Cytotoxicity Assay to monitor cytotoxicity in HEK293 cells - 40 hour (AID 1224871). Note: nearly all actives have a fitted effect of over 45% in size. Summed up:
as §2

Assay [14] in a line: qHTS RealTime-Glo MT Cell Viability Assay in HEK293 cells - 16 hour (AID 1224872). In short, it runs like this:
as §1

Assay [15] in a line: qHTS RealTime-Glo MT Cell Viability Assay in HepG2 cells - 8 hour (AID 1224873). Note: nearly all actives have a fitted effect of over 55% in size. Summed up:
as §3

Assay [16] in a line: qHTS assay to identify small molecule antagonists of the estrogen related receptor signaling pathway with the pleiotropic PPARgamma coactivator (PGC) from Tox21 10K library (AID 1224841; call rule not given here). Summed up: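 Each well held 2,000 PGC/ERR cells, pre-incubated six hours (37 C, 5% CO2). Test substances in DMSO were added by pin tool and left for 18 h at 37 C before luciferase detection by One-Glo.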

Assay [17] is described as follows: qHTS assay to identify small molecule agonists of the estrogen related receptor signaling pathway with the pleiotropic PPARgamma coactivator (PGC) from Tox21 10K library (AID 1224842). Note: nearly all actives have a fitted effect of over 15% in size. In short, it runs like this:
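PGC/ERR reporter cell line, 2,000 cells per well, incubated 6 h at 37 C before 23 nL compound in DMSO was added. After 18 h at 37 C, One-Glo luminescence read following 30 min at room temperature.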

The nature of assay [18]: qHTS assay to identify small molecule antagonists of the estrogen related receptor (ERR) signaling pathway from Tox21 library (AID 1224848). Note: nearly all actives have a fitted effect of over 50% in size. In short, it runs like this:
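ERR reporter cell line (from NTP) seeded 2,000 cells/well, rested 6 h at 37 C/5% CO2, then pin-dosed with compounds in DMSO. After 18 h at 37 C, ONE-Glo added; luminescence read after 30 min at room temperature.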

Assay [19] is described as follows: qHTS assay to identify small molecule agonists of the estrogen related receptor (ERR) signaling pathway from Tox21 library (AID 1224849; calls by dose curve; note: nearly all actives have a fitted effect of over 15% in size). Conditions: ERR reporter cell line, ONE-Glo luciferase, 18 h; at 92.4 µM (top of the series). Summed up:
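Six hours post-seeding at 37 C/5% CO2, ERR cells receive DMSO-solubilised compounds; after 18 h at 37 C, ONE-Glo reagent is applied and luminescence recorded.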

The nature of assay [20]: qHTS assay to identify small molecule agonists of H2AX - cell viability counter screen (AID 1224847; calls by dose curve; note: top concentration of the series differs between compounds; nearly all actives have a fitted effect of over 30% in size). In short, it runs like this: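 CHO-K1 wt, 1000 cells/well, o/n 37C; cpds 15 conc, 3 h 37C, 0.76% DMSO; CellTiter-Glo, 30 min RT, luminescence.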

Where “and” joins values, the source holds several entries; their conditions need not be identical. Equal values may be shown once. Results filed as inconclusive are left out. More than one record can exist for a structure, and the calls need not agree. Calls of active or inactive are those of the source. Unless noted, calls come from the whole dose curve; as a rule, active = well fitted curve in the direction sought with a large enough effect in the repeat runs; inconclusive = weak or mixed curves; inactive = no such curve, though single readings can be large; an effect the other way counts as inactive or inconclusive.
% is set by controls: 0 for no effect and ±100 for the full control effect.

Sequence of Thyrotropin receptor (Homo sapiens) (P16473 whole entry, looked up): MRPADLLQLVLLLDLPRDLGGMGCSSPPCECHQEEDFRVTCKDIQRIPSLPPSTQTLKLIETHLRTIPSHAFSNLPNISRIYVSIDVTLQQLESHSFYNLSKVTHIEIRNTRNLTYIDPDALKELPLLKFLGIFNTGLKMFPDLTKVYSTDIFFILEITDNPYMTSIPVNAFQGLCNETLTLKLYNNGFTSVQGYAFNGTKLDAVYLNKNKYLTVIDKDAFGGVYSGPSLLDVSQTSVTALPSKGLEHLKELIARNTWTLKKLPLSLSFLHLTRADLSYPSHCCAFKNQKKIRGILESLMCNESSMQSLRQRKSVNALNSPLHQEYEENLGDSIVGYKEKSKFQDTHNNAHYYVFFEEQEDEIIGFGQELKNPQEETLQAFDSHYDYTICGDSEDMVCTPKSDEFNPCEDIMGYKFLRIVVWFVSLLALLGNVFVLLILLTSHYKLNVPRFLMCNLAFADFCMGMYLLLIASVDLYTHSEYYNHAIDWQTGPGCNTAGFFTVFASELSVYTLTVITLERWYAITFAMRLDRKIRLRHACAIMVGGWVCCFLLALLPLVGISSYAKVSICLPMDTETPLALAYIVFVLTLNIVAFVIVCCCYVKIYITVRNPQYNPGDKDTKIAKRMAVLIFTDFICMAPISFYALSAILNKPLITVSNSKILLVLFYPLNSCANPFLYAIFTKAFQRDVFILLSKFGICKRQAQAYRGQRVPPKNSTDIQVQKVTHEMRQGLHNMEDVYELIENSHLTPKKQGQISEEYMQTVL

As for `CC(C)=C[C@@H]1[C@@H](C(=O)OCc2coc(Cc3ccccc3)c2)C1(C)C`, the Potency result in [1], in [2], in assay [4], in [5], in assay [6] and in assay [7] was “inactive” throughout. The Potency result in assay [10], in assay [11] and in assay [13] was “inactive” each time. For the same molecule, the Potency in assay [3] is 17.2 µM (active) and inactive. Besides, the result in assay [8], in [9], in assay [12], in assay [14] and in assay [15] was inactive.

With `CON(C)C(=O)Nc1ccc(Cl)c(Cl)c1`, the Potency result in assay [1], in [2], in [4], in assay [16], in assay [5] and in assay [6] was “inactive” in each case. Besides, the Potency entry in assay [7], in assay [18], in [11] and in [13] was “inactive” each time. Also, the Potency was 61.4 µM (active) and 54.5 µM (active) in assay [3]; 43.6 µM (active) in [10]. Further, the molecule was called inactive in [17], in assay [8], in assay [9], in assay [14] and in assay [15]. The activity change, positive = activation in assay [19] was -4.36% (inactive) and -0.559% (inactive).

Turning to `Oc1ccccc1Cl`, the Potency result in [1], in [2], in [3], in assay [4], in assay [5] and in assay [6] was “inactive” throughout. Further, the Potency entry in assay [7], in assay [10], in assay [11] and in assay [13] was “inactive” throughout. Moreover, the molecule was classed as inactive in assay [8], in assay [9], in [12], in [14] and in [15].

`CN(C)N=O`: the Potency entry in assay [1], in [2], in assay [3], in [4], in assay [6] and in [7] was “inactive” in each case. The Potency result in assay [20], in assay [10], in assay [11] and in assay [13] was “inactive” throughout. Besides, the molecule was called inactive in assay [8], in assay [9], in assay [12], in assay [14] and in [15].

As for `BrCCBr`, the Potency result in [1], in [2], in assay [3], in [4], in assay [16] and in assay [5] was “inactive” each time. The Potency entry in assay [6], in assay [7], in assay [20], in assay [18], in assay [10] and in assay [11] was “inactive” in each case. Besides, the Potency entry in assay [13] is “inactive”. Also, the outcome in assay [17], in assay [8], in [9], in [12], in [14] and in assay [15] was inactive. Further, the activity change, positive = activation in assay [19] is 3.43% (inactive) and 4.88% (inactive).

`NCCc1ccc(O)cc1`: the Potency result in assay [1], in assay [2], in assay [3], in assay [4], in assay [5] and in [6] was “inactive” in each case. Also, the Potency result in assay [7], in assay [20], in [10], in assay [11] and in assay [13] was “inactive” each time. The call in assay [9], in [14] and in assay [15] was inactive.

As for `O=NN1CCCCCCC1`, the Potency result in [1], in assay [2], in [3], in assay [4], in assay [5] and in assay [6] was “inactive” throughout. The Potency result in assay [7], in assay [10], in assay [11] and in assay [13] was “inactive” throughout. The call in [8], in [9], in [12], in assay [14] and in assay [15] was inactive.

On to `[N-]=[N+]=[N-]`, for which the Potency result in assay [1], in assay [2], in assay [3], in [4], in assay [5] and in assay [6] was “inactive” each time. In addition, the Potency result in [7], in assay [20], in assay [10], in assay [11] and in [13] was “inactive” throughout. For the same molecule, the molecule was called inactive in assay [8], in assay [9], in assay [12], in assay [14] and in assay [15].

These data come from PubChem BioAssay (Tox21).
